Values without a mark were called inactive. Results filed as inconclusive are left out. Active and inactive are the calls of the source. Unless noted, the call rests on the fitted dose curve; in most records, active means well fitted curve in either direction with a large enough effect (not every such curve was filed as active); inconclusive means small, poorly fitted or top-dose-only effect, or another doubt; inactive means flat fitted curve, though single readings scatter.
Legend:
[1] = molecular target: Lysosomal acid glucosylceramidase (Homo sapiens) (UniProt P04062); assay: Glucocerebrosidase-p2 (AID 348; in the data active means potency below about 10 µM; further: potency means the concentration at half of the fitted maximal effect); details: purified GBA, blue fluorogenic substrate, 40 min
Lysosomal acid glucosylceramidase (Homo sapiens), sequence (P04062 whole entry, looked up): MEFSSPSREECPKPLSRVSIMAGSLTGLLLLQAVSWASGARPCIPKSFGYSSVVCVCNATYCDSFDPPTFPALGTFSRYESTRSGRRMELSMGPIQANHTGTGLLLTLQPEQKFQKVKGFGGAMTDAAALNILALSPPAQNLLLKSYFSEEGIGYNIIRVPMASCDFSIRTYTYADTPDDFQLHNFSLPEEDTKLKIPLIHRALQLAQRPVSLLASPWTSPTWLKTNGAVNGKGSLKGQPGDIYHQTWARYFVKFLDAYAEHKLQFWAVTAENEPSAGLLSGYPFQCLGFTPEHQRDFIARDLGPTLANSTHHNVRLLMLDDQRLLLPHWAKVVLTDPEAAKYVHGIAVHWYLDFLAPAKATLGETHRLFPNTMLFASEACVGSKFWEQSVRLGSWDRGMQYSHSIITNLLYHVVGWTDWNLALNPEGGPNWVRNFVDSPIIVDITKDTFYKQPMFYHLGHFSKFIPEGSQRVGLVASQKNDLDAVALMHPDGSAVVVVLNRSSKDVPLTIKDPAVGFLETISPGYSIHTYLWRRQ
Method in brief: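 Normal human glucocerebrosidase (0.2 nM) with blue fluorogenic substrate (80 uM final) in citrate/phosphate pH 5.9 with 10mM sodium taurocholate, 0.01% tween-20; 40 min RT, NaOH/glycine stop; fluorescence Ex 365/Em 440; AC50 from a titration from 0.6 nM upwards.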

[2] = AP1 Signaling Pathway (AID 357); details: ME-180 AP-1-bla reporter, EGF-induced, beta-lactamase ratio, 5 h; at 7.69 µM (top of the series) unless noted;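 further: ME-180 reporter cells stimulated with EGF at its EC50 level; on the % scale 0 is the no-effect control and ±100 the full control effect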
Method in brief: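 Modulation of EGF-driven AP-1 transcription was assessed with a beta-lactamase reporter in ME-180 cells. Compound and EC50 EGF were co-incubated 5 hours at 37 °C before 2.5-hour CCF4 loading at room temperature and dual-emission reading.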

[3] = molecular target: Cytochrome P450 1A2 (Homo sapiens) (UniProt P05177); assay: p450-cyp1a2 (AID 410; calls by dose curve; further: potency means the concentration at half of the fitted maximal effect;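 on activity change, negative = inhibition: -100% = full effect of reference inhibitor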); details: recombinant CYP1A2, luciferin-ME demethylation, luminescence; series mostly up to 11.4 µM
Cytochrome P450 1A2 (Homo sapiens), sequence (P05177 whole entry, looked up): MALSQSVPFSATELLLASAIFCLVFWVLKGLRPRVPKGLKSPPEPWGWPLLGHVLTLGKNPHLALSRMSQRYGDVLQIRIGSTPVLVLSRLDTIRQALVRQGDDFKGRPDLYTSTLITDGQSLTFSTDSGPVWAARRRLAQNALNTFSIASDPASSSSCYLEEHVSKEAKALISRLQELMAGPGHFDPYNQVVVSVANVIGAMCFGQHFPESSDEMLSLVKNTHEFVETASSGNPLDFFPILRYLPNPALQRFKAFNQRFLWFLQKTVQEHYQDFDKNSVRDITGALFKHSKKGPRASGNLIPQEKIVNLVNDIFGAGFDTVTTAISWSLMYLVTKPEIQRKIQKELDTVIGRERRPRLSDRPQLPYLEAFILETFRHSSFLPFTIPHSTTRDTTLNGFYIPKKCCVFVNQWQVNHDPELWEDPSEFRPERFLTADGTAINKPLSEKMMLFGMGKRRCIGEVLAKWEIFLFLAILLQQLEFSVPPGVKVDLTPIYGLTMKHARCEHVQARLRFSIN
Method in brief: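 O-Demethylation of luciferin 6' methyl ether by human CYP1A2 is monitored as luciferase luminescence. Substrate sits at Km (100uM); enzyme is 20nM. Values are scaled to 57 uM furafylline as maximal inhibition.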

[4] = NFAT Signaling Pathway (AID 444); details: Jurkat NFAT-bla M1, carbachol, beta-lactamase ratio, 5 h; at 7.69 µM (top of the series) unless noted;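 further: carbachol stimulus at about its EC50 of 1 µM final; on the % scale 0 is the no-effect control and ±100 the full control effect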
Method in brief: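 Read-out: CCF4 FRET ratio (460 nm/530 nm) after 1 h RT dye loading, used for %activity and AC50 from titration series. Cells: Jurkat NFAT-β-lactamase/M1 line, treated with compound plus 1 uM carbachol for 5 h, 37 °C.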

[5] = Stat Signaling Pathway (AID 446); details: ME-180 (cervical carcinoma) SIE beta-lactamase reporter, IL-6 stimulated, 5 h; at 7.69 µM (top of the series) unless noted;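 further: ME-180 cervical cancer cells given 40 pM IL-6 alongside compound; SIE-controlled beta-lactamase reporter measured as 460/530 nm FRET emission ratio; on the % scale 0 is the no-effect control and ±100 the full control effect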
Method in brief: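 FRET read-out (405 nm excitation, 460/530 nm emission) of a beta-lactamase reporter under a STAT-inducible element in ME-180 cervical carcinoma cells. Cells with compound receive 40 pM IL-6 for 5 h. Values are normalised to AC90 stimulation and AC90 JAK-inhibitor controls.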

[6] = molecular target: Glucocorticoid receptor (Homo sapiens) (UniProt P04150); assay: GR-GFP Redistribution (AID 450;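 active means compounds whose dose series gives a full or clear partial fitted curve of increased nuclear translocation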; further: potency means the concentration at half of the fitted maximal effect); details: U2OS GR-GFP nuclear translocation, laser cytometry, 2 h
Glucocorticoid receptor (Homo sapiens), sequence (P04150 whole entry, looked up, the tested form may be a part): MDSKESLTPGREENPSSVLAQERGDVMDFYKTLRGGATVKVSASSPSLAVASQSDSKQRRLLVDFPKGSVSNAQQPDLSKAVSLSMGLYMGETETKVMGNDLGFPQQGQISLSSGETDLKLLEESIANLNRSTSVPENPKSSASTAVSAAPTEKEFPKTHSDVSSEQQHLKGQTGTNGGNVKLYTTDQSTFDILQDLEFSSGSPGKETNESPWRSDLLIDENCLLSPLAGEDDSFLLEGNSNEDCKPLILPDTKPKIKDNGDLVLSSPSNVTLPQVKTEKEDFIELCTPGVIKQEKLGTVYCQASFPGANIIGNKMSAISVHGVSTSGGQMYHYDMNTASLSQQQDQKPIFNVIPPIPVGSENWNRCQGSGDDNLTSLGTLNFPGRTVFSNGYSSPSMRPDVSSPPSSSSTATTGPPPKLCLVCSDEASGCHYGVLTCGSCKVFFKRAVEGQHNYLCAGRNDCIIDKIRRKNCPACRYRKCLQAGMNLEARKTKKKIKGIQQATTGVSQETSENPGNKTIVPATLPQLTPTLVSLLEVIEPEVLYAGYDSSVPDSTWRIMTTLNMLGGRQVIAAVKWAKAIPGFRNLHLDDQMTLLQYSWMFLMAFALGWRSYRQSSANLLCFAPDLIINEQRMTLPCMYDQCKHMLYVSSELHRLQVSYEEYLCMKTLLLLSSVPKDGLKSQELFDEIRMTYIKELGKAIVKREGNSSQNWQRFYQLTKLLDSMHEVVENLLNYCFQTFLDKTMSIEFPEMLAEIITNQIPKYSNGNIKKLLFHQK

[7] = molecular target: Glucocorticoid receptor (Homo sapiens) (UniProt P04150); assay: GR-EFC Redistribution (AID 451; calls by dose curve; further: potency means the concentration at half of the fitted maximal effect); details: CHO-K1 GR-EFC translocation, beta-gal luminescence, 2 h
Method in brief: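 Translocation of GR-ED fusion to nuclear EA restores b-gal, read by luminescence after 1 h room-temperature detection. Engineered CHO-K1 biosensor cells, 1,000/well, exposed 2 h at 37 C to titrations up to 46 uM final.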

[8] = molecular target: Mitogen-activated protein kinase 10 (Mus musculus) (UniProt Q61831); assay: JNK3 AlphaScreen Assay (AID 530); details: JNK3 lysate, c-Jun phosphorylation; series mostly up to 11.4 µM;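 further: kinase came from lysate of stimulated human HepG2 cells; signal reports phosphorylation of biotinylated GST-cJun 1-79 at Ser73 with 10 µM ATP; on the % scale 0 is the no-effect control and ±100 the full control effect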
Method in brief: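 qHTS titrations with 15 min compound pre-incubation before adding ATP (10 uM final). Read-out: AlphaScreen of Ser73-phosphorylated biotin-GST-cJun using HepG2 lysate JNK3 activated by IL-1β and TNFα.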

[9] = molecular target: 3',5'-cyclic-AMP phosphodiesterase 4B (Homo sapiens) (UniProt Q07343); assay: qHTS Assay for Inhibitors of PDE-IV (AID 607; active means well fitted activation curve with a large enough effect in the main read-out, with a control signal flat, not every such curve was filed as active; further: % of control where 0% means no effect); details: HEK293 ACTOne CNG channel cells, membrane potential fluorescence; series mostly up to 22.9 µM
3',5'-cyclic-AMP phosphodiesterase 4B (Homo sapiens), sequence (Q07343 whole entry, looked up): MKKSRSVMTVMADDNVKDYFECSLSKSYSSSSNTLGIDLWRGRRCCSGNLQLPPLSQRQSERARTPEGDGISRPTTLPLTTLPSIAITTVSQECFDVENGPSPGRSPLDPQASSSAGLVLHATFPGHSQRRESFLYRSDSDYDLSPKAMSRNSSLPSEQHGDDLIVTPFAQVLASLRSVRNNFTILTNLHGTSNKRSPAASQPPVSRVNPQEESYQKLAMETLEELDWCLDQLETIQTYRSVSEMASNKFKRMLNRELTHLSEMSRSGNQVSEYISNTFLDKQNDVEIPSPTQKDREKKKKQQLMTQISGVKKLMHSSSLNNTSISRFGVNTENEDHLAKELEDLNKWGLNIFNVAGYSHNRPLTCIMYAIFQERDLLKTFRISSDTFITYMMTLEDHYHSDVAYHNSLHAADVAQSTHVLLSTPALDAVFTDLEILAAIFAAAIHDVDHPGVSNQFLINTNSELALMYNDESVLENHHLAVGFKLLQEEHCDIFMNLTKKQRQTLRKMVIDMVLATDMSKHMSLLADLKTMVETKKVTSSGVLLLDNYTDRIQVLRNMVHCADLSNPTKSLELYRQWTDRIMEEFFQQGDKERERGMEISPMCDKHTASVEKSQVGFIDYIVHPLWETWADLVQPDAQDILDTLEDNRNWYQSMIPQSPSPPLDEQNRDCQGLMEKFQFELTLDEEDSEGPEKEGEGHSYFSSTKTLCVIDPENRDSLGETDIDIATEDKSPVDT
Method in brief: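 Cell-based read-out of cAMP via a modified cyclic nucleotide-gated channel and membrane potential dye (535/590 nm) in HEK293 cells expressing PDE4 endogenously. Compounds tested up to 22.9 uM final; 100 uM RO 20-1724 reference.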

Structure (SMILES)	Potency [1]	activity change, negative = inhibition [2]	Potency [3]	activity change, negative = inhibition [4]	activity, negative = inhibition [5]	Potency [6]	Potency [7]	Potency [8]	Potency [9]	activity change, negative = inhibition [3]
COc1ccc([C@H](O)c2ccccn2)cc1	> 11.4 µM	-0.268%	inactive	2.24%	9.75%	> 46 µM	> 9.22 µM	inactive	inactive	–
NC(N)=Nc1ccc(-c2ccc(N=C(N)N)cc2)cc1	> 11.4 µM	1.56%	inactive	4.39%	0.358%	> 46 µM	> 9.22 µM	inactive	inactive	–
Fc1cccc(CSc2ncnc3c2ncn3[C@H]2CCCS2)c1	> 11.4 µM	-5.08%	0.501 µM (active)	-2.58%	3.04%	> 46 µM	> 9.22 µM	inactive	inactive	–
O=S(=O)(c1ccc(Br)cc1)N1CCN(S(=O)(=O)c2ccc(Br)cc2)CC1	> 11.4 µM	14.8%	inactive	-0.352%	5.43%	> 46 µM	> 9.22 µM	inactive	inactive	–
CC(C)(C)c1ccc(OC(=O)Nc2ccc(O)c(C(=O)O)c2)cc1	> 11.4 µM	-0.0209%	–	6.49%	0.0223%	> 46 µM	> 9.22 µM	inactive	inactive	6.5% [at 2.29 µM]
COC(=O)[C@@H]1[C@@H]2C[C@H]3c4[nH]c5ccccc5c4CCN3C[C@@H]2CC[C@@H]1OS(=O)(=O)O	> 11.4 µM	1.46%	–	3.3%	12.7%	> 46 µM	> 9.22 µM	inactive	inactive	-10.3% [at 2.29 µM]
CCN(CC)C[C@@H](O)c1ccc2ccc3ccccc3c2c1	> 11.4 µM	15.5%	0.794 µM (active)	16.1%	13.3%	> 46 µM	> 9.22 µM	inactive	inactive	–
Cn1c(C[C@@H](O)c2nc3ccccc3n2C)nc2ccccc21	> 11.4 µM	11.7%	–	13.3%	8.01%	> 46 µM	> 9.22 µM	inactive	inactive	-2.6% [at 2.29 µM]
C[C@@H](CS(=O)(=O)Cc1ccccc1)C(N)=O	> 11.4 µM	8.67%	inactive	5.68%	3.43%	> 46 µM	> 9.22 µM	inactive	inactive	–
OCCNc1ncnc2c1ncn2[C@@H]1O[C@@H](CO)[C@H](O)[C@@H]1O	> 11.4 µM	3.21%	inactive	9.99%	25.8%	> 46 µM	> 9.22 µM	inactive	inactive	–
O=C(O)c1cc(-c2ccc(-c3ccc(-c4cc(C(=O)O)c5cc(Cl)ccc5n4)cc3)cc2)nc2ccc(Cl)cc12	> 11.4 µM	-6.84%	–	-22%	-13.1%	> 46 µM	> 9.22 µM	inactive	inactive	-18.2% [at 2.29 µM]
c1ccc2c(CC3NCCN3)cccc2c1	> 11.4 µM	7.37%	inactive	-8.06%	1.71%	> 46 µM	> 9.22 µM	inactive	inactive	–
Nc1nc(N)c2[nH]c(CNc3ccc(C(=O)O)cc3)nc2n1	> 11.4 µM	-2.88%	inactive	23.3%	-0.181%	> 46 µM	> 9.22 µM	inactive	inactive	–
O=C(NNC(=O)c1ccncc1)c1ccncc1	> 11.4 µM	4.63%	inactive	6.39%	2.81%	> 46 µM	> 9.22 µM	inactive	inactive	–
O=C(O)c1cc(N=Cc2ccccc2O)cc(C(=O)O)c1	> 11.4 µM	-3.29%	inactive	17.2%	-4.46%	> 46 µM	> 9.22 µM	inactive	inactive	–
O=C(O)[C@H](Cc1ccc(O)c([N+](=O)[O-])c1)N1C(=O)c2ccccc2C1=O	> 11.4 µM	0.441%	–	11.4%	2.16%	> 46 µM	> 9.22 µM	inactive	inactive	-17.9% [at 2.29 µM]

Structure (SMILES)	Potency [1]	activity change, negative = inhibition [2]	Potency [3]	activity change, negative = inhibition [4]	activity, negative = inhibition [5]	Potency [6]	Potency [7]	Potency [8]	Potency [9]	activity change, negative = inhibition [3]
O=c1cc(CF)[nH]c(=S)[nH]1	> 11.4 µM	6.77%	inactive	5.97%	13.4%	> 46 µM	> 9.22 µM	inactive	inactive	–
N=C(N)SCCc1ccncc1	> 11.4 µM	3.09%	–	-0.295%	3.81%	> 46 µM	> 9.22 µM	inactive	inactive	-17.8% [at 2.29 µM]
c1cc2c(cc1C(N1CCNCC1)N1CCNCC1)OCO2	> 11.4 µM	1.84%	–	8.42%	-2.48%	> 46 µM	> 9.22 µM	inactive	inactive	-3% [at 2.29 µM]
Cc1cc(N2CCN(C)CC2)n2nc(-c3ccc(Cl)cc3)nc2n1	> 11.4 µM	-1.96%	inactive	13.2%	4.28%	> 46 µM	> 9.22 µM	inactive	inactive	–
NCCSCCc1ccccc1	> 11.4 µM	-3.04%	5.01 µM (active)	3.22%	4.42%	> 46 µM	> 9.22 µM	inactive	inactive	–
O=C(O)[C@H](CCc1ccccc1)N1C(=O)c2ccccc2C1=O	> 11.4 µM	-11.9%	–	-3.82%	8.91%	> 46 µM	> 9.22 µM	inactive	inactive	-9.6% [at 2.29 µM]
C[N+](C)(C)CCCSc1nc2ccccc2[nH]1	> 11.4 µM	-2.62%	inactive	-15.2%	-0.948%	> 46 µM	> 9.22 µM	inactive	inactive	–
Fc1cccc(F)c1C(Nc1nncs1)Nc1nncs1	> 11.4 µM	1.35%	–	15.7%	6.21%	> 46 µM	> 9.22 µM	inactive	inactive	12.3% [at 2.29 µM]
Cn1c(=O)c2[nH]c(/N=N\N3CCN(CCO)CC3)nc2n(C)c1=O	> 11.4 µM	6.96%	–	7.64%	11.6%	> 46 µM	> 9.22 µM	inactive	inactive	-14.7% [at 2.29 µM]
O=C(O)c1ccc(Nc2ccnc3cc(Cl)ccc23)cc1O	> 11.4 µM	-7.31%	3.98 µM (active)	11.5%	-9.48%	> 46 µM	> 9.22 µM	inactive	inactive	–
OCCN(CO)CO	> 11.4 µM	6.19%	inactive	13.5%	7.15%	> 46 µM	> 9.22 µM	inactive	inactive	–
C#CCOCCCC(=O)O	> 11.4 µM	-3.26%	inactive	0.738%	4.1%	> 46 µM	> 9.22 µM	inactive	inactive	–
NCCCc1c(-c2ccccc2)nc(N)[nH]c1=O	> 11.4 µM	0.759%	inactive	4.17%	9.18%	> 46 µM	> 9.22 µM	inactive	inactive	–
NC(N)=NC(N)=Nc1ccccc1 (tested in a mixture with another compound)	> 11.4 µM	-4.98%	3.16 µM (active)	10.5%	1.58%	> 46 µM	> 9.22 µM	inactive	inactive	–
COc1cccc2c1C(=O)c1c(O)c3c(c(O)c1C2=O)C[C@@](O)(C(=O)CO)C[C@H]3O[C@H]1C[C@@H](N)[C@H](O)[C@@H](C)O1.[W]	> 11.4 µM	0.391%	inactive	-27.2%	14.9%	> 46 µM	> 9.22 µM	inactive	inactive	–
C[C@@]12CC[C@@H]3[C@H](CCC4=CC(=O)CC[C@]43C)[C@@H]1CC[C@@H]2C(=O)COS(=O)(=O)c1ccc(Br)cc1	> 11.4 µM	-0.601%	inactive	19%	-0.203%	0.793 µM (active)	> 9.22 µM	inactive	inactive	–

Source: PubChem BioAssay (NCATS)
